Test results as given in PubChem BioAssay.
Activity calls are given as the source filed them. Unless noted, the rule behind the calls is not given here.

Key:
[1] = anti-His antibody binders, primary screen, artefact control for SMM control protein annotation, biochemical, small-molecule microarray, 635 nm fluorescence (AID 1128); settings: anti-His Alexa647 antibody binding, higher = more signal;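 note: score merges feature fluorescence with signal-to-noise for each printed compound spot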
[2] = tested on: Human papillomavirus type 1a E7 protein (residues 1-88); assay: HPV1a E7 small-molecule binders, primary screen, biochemical, small-molecule microarray, residues 1-88, 635 nm (AID 1129); settings: small-molecule microarray binding, fluorescence 635 nm; higher = more signal
[3] = target: Focal adhesion kinase 1 (Homo sapiens) (UniProt Q05397); assay: small-molecule microarray binders of FAK, primary screen, biochemical, 635/667 nm fluorescence, BSA, DTT (AID 1130); settings: PTK2 binding, 635 nm fluorescence, higher = more signal;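 note: composite of spot emission at 667 nm and signal to noise over triplicate slides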
[4] = tested on: Fibrinogen (Alexa647-labelled); assay: fibrinogen binders on compound microarrays, profiling panel, artefact control for SMM control-protein annotation, biochemical, small-molecule microarray, 635/667 nm fluorescence (AID 1131); settings: fibrinogen-A647 binding fluorescence, higher = more signal;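 note: z-score merges 667 nm fluorescence with per-spot signal-to-noise over triplicate slides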
[5] = target: Follistatin (Homo sapiens) (UniProt P19883); assay: follistatin binders on small-molecule microarrays, primary screen, biochemical, small-molecule microarray, 635/667 nm fluorescence (AID 1132); settings: FST binding, 635 nm fluorescence, higher = more signal
[6] = target: Fibroblast growth factor 2 (Homo sapiens) (UniProt P09038); assay: FGF2 binders on small-molecule microarrays, primary screen, biochemical, small-molecule microarray, 635/667 nm fluorescence (AID 1133); settings: small-molecule microarray binding, FGF2, fluorescence 635/667; higher = more signal
[7] = mitochondrial membrane potential change in A549 cells, profiling panel, cell-based, JC-1 fluorescence, basal, 24 h, 100 nL (AID 1138); settings: higher = more signal;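 note: A549 lung adenocarcinoma cells under basal conditions with no added stimulus; test concentration not given here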
[8] = tested on: Lefty1; assay: Lefty1 binders on small-molecule microarrays, primary screen, biochemical, small-molecule microarray, 635/667 nm fluorescence (AID 1139); settings: small-molecule microarray binding, fluorescence 635/667; higher = more signal
[9] = tested on: wheat germ agglutinin (Triticum aestivum), Alexa647-labelled; assay: wheat germ agglutinin binders on compound microarrays, profiling panel, artefact control for SMM control-protein annotation, biochemical, small-molecule microarray, 635/667 nm fluorescence (AID 1140); settings: WGA-A647 binding, 635 nm fluorescence, higher = more signal;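 note: score merges 667 nm feature emission with signal to noise over triplicate slides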
[10] = target: Luciferin 4-monooxygenase (Photinus pyralis) (UniProt P08659); assay: firefly luciferase enzyme inhibitors, primary screen, biochemical, luminescence, purified enzyme, 2006 set (AID 1141); settings: SteadyGlo luminescence, 30 min, higher = more signal, called active from +8 up or from −8 down;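 note: cell-free assay with purified firefly luciferase at 100 ng per well in PBS; test concentration not given here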
[11] = tested on: Wnt5a (protein binding on small-molecule microarray); assay: Wnt5a binders on small-molecule microarray, primary screen, biophysical, 635/667 nm fluorescence (AID 1142); settings: 635 nm fluorescence, higher = more signal;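 note: fluorescence read at 667 nm with signal to noise per printed feature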
[12] = cell viability in Huh7 cells, primary screen, cytotoxicity control for HCV replication inhibitor project, CellTiter-Glo luminescence, basal, 48 h (AID 1143); settings: Huh7 HCV replicon, higher = more signal, called active from +8 up or from −8 down;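 note: Huh7 hepatoma cells carrying a hepatitis C replication reporter with no stimulus; test concentration not given here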
[13] = P. aeruginosa biofilm formation inhibitors, primary screen, PAO1 strain, BacTiter-Glo luminescence, LB-PBS (AID 1144); settings: 12 h, higher = more signal
[14] = CREB reporter modulators without forskolin, primary screen, cell-based, PC12, CRE-LacZ reporter, unstimulated (AID 1145); settings: no forskolin, luminescence, 4.5 h, higher = more signal, called active from +8 up or from −8 down
[15] = CREB reporter modulators under forskolin, primary screen, cell-based, PC12, CRE-LacZ reporter, forskolin-stimulated (AID 1146); settings: luminescence, 4.5 h, higher = more signal, called active from +8 up or from −8 down;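 note: PC12 cells with 6xCRE LacZ reporter stimulated by forskolin 10 µM; beta-galactosidase reporter signal reflecting CREB driven transcription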
[16] = target: Streptavidin (Streptomyces avidinii) (UniProt P22629); assay: streptavidin binders on small-molecule microarray, primary screen, artefact control for SMM compound annotation, biophysical, 635/667 nm fluorescence (AID 1147); settings: streptavidin binding, higher = more signal;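 note: signal reflects streptavidin binding to arrayed compounds as a control protein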
[17] = small-molecule binders of probe aInhba, primary screen, biochemical, small-molecule microarray, 635/667 nm fluorescence (AID 1148); settings: higher = more signal;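 note: score merges 667nm spot fluorescence with signal-to-noise for antibody binding to printed compounds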
[18] = target: Torsin-1A (Homo sapiens) (UniProt O14656); assay: torsin A binders from cell lysate, primary screen, small-molecule microarray, wild-type, 635/667 nm (AID 1149); settings: COS7 hTOR1A-WT lysate, 635 nm fluorescence, higher = more signal
[19] = target: Torsin-1A (Homo sapiens) (UniProt O14656); assay: small-molecule binders of mutant TOR1A in lysate, primary screen, cell lysate, small-molecule microarray, COS7 lysate, 635/667 nm fluorescence (AID 1150); settings: COS7 hTOR1A mutant lysate, 635 nm fluorescence, higher = more signal;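 note: score pools 667 nm emission and signal to noise measuring lysate protein binding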
[20] = tested on: Sonic hedgehog protein (Shh); assay: small-molecule binders of Shh protein, primary screen, biochemical, small-molecule microarray, 635/667 nm fluorescence (AID 1151); settings: small-molecule microarray binding, 635 nm fluorescence; higher = more signal;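 note: Shh protein binding to compounds spotted on small-molecule microarray slides; score combines spot fluorescence intensity with signal-to-noise across triplicate slides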

Fibroblast growth factor 2 (Homo sapiens), sequence (P09038 whole entry, looked up): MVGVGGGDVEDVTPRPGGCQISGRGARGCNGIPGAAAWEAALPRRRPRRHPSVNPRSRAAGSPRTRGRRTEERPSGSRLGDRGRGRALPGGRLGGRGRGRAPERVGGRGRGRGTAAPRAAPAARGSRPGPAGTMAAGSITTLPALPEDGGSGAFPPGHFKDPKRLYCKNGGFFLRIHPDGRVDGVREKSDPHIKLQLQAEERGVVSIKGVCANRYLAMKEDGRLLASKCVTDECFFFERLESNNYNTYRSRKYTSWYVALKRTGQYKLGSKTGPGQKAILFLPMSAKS
Follistatin (Homo sapiens), sequence (P19883 whole entry, looked up): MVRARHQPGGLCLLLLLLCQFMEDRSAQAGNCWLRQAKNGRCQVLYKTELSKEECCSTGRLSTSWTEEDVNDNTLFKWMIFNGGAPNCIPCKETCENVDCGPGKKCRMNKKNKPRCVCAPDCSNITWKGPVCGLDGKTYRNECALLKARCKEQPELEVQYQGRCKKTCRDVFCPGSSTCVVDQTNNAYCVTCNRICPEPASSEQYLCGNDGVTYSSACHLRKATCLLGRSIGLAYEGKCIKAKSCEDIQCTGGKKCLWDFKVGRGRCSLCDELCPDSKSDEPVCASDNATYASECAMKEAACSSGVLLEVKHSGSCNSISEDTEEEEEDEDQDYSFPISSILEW
Focal adhesion kinase 1 (Homo sapiens), sequence (Q05397 whole entry, looked up): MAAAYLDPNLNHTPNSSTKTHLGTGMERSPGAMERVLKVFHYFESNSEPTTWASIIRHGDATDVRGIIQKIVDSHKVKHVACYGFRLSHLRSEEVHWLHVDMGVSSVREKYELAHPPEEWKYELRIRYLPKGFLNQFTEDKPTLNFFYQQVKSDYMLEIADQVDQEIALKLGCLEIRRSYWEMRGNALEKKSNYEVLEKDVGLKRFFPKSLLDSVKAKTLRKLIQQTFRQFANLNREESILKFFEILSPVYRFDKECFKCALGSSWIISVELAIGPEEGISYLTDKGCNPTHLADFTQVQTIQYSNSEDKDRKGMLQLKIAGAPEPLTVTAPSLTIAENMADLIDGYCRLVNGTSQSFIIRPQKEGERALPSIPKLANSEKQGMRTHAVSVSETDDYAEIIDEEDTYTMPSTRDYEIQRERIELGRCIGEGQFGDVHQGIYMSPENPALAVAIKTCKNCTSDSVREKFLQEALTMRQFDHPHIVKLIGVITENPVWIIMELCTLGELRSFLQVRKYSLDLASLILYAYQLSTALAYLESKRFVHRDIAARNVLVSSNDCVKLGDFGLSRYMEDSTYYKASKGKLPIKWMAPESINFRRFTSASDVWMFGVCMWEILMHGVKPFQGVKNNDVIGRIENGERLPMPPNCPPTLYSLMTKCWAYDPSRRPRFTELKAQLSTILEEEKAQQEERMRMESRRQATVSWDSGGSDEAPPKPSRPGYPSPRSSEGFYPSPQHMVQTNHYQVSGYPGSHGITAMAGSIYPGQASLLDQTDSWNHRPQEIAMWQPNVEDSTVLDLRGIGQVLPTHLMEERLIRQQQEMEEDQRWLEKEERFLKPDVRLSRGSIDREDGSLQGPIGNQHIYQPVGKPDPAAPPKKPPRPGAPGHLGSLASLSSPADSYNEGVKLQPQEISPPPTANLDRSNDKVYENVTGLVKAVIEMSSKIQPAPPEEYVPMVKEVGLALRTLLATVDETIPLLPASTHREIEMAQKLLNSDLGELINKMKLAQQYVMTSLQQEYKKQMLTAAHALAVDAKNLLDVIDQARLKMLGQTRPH
Luciferin 4-monooxygenase (Photinus pyralis), sequence (P08659 whole entry, looked up): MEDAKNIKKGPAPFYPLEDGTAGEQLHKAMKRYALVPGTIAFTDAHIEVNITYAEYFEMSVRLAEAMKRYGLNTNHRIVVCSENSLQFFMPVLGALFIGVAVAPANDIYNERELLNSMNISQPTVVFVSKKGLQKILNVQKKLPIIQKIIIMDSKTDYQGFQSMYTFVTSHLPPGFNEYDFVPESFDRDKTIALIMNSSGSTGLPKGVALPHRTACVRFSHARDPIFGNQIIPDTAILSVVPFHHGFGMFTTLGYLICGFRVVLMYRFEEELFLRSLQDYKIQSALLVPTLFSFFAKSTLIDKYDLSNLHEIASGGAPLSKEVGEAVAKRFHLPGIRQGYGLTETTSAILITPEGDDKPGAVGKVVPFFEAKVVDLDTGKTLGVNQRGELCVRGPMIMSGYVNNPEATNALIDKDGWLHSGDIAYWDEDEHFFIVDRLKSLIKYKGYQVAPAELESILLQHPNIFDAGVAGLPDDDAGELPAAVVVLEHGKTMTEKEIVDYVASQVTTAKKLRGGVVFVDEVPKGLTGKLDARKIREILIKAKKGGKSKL
Torsin-1A (Homo sapiens), sequence (O14656 whole entry, looked up): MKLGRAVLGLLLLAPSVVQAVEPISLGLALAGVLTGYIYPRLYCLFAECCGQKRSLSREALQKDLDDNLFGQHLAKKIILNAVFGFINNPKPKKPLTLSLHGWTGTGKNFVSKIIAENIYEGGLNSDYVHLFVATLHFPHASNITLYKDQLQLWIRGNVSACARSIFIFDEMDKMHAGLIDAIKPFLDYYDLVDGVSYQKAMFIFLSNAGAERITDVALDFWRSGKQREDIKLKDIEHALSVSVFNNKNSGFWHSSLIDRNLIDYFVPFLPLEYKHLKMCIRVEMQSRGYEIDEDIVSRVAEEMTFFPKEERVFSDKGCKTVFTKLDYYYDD
Streptavidin (Streptomyces avidinii), sequence (P22629 whole entry, looked up): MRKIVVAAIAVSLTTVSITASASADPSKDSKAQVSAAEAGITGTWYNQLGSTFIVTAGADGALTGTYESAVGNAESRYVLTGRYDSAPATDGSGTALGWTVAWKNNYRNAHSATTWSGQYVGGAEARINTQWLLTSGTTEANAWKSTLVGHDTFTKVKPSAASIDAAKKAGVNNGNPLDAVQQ

Compound	composite z-score [1]	composite z-score [2]	composite z-score [3]	composite z-score [4]	composite z-score [5]	composite z-score [6]	z-score [7]	composite z-score [8]	composite z-score [9]	z-score [10]	composite z-score [11]	z-score [12]	z-score [13]	z-score [14]	z-score [15]	composite z-score [16]	composite z-score [17]	composite z-score [18]	composite z-score [19]	composite z-score [20]
COc1ccc(NC(=O)O[C@H]2[C@H](OC(=O)Nc3ccc4c(c3)OCO4)[C@H](OC(=O)Nc3ccc4c(c3)OCO4)[C@@H](OC)O[C@@H]2CO)cc1	1.45	1.25	0.216	0.362	1.29	0.319	0.0258	0.293	0.8	-6.52 (inactive)	0.0873	-2.42 (inactive)	0.883 (inactive)	0.456 (inactive)	-0.92 (inactive)	-0.0821	-0.0131	0.207	1.91	0.725
CCC[C@@H]1[C@@H](Sc2ccccc2)[C@@H](C(=O)O)[C@H](c2ccc(C)cc2)N1S(=O)(=O)c1ccc(C)cc1	0.832	1.25	0.725	1.05	0.769	0.0754	-0.61	0.717	0.774	1.46 (inactive)	0.664	-1.72 (inactive)	-1.96 (inactive)	-0.471 (inactive)	-0.722 (inactive)	1.67	0.0921	0.26	0.165	0.641
CC#CCO[Si](C#CCCCCCC)(C(C)C)C(C)C	-0.19	-0.419	-0.103	-1.49	-2.99	-2.42	-0.996	-1.93	0.064	0.944 (inactive)	-1.15	-1.03 (inactive)	-1.06 (inactive)	-0.374 (inactive)	2.09 (inactive)	-2.45	-0.288	-1.46	-1.03	-1.62
COCCCNC(=O)[C@@]1(Sc2ccc(C)cc2)CC(=O)N(C2CCCCC2)[C@@H]1c1ccc(CO)cc1I	1.74	1.18	0.737	0.922	1.09	0.659	0.816	0.136	0.814	0.235 (inactive)	0.0699	-1.41 (inactive)	0.134 (inactive)	-0.258 (inactive)	1.17 (inactive)	0.404	0.541	0.0619	0.401	0.993
O=C(NCC(F)(F)F)[C@@H]1c2ccccc2C(=O)N(CC23CC4CC(CC(C4)C2)C3)[C@H]1c1ccc(CO)cc1	1.08	0.722	1.46	0.378	1.16	1.15	0.588	0.827	0.393	0.972 (inactive)	0.41	-3.88 (inactive)	-2.52 (inactive)	-0.412 (inactive)	-1.46 (inactive)	-0.169	0.038	0.11	0.438	1.62
